Consider 31 compounds from PubChem BioAssay AID2728 (Broad Institute, 2010).

This test is described as follows: growth inhibition of V. harveyi BB721, confirmation, cytotoxicity control for AI-2 quorum sensing inhibitors, strain BB721, absorbance OD600 (AID 2728). To be noted: Vibrio harveyi BB721 growth, 9 h, at 7.5 µM, stronger effect = higher value.

This is one part of the list. Inconclusive results are not listed. A number with no mark means an inactive call.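 Rule for the calls: active = every replicate shows growth inhibition above 50%; inconclusive = at least half but not all replicates above 50% inhibition; inactive = under half of replicates above 50% inhibition.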

As for `COC(=O)c1ccc(SCc2ccccc2)nc1`, the growth inhibition is -21%.

On to `CC(=O)c1cccc(OCc2cc(C(=O)NC(C)Cc3cccnc3)no2)c1` (stereo unspecified), for which the growth inhibition is 8.38%.

For the compound `N/C(=N\OC(=O)CCc1ccccc1)c1cccnc1`, the growth inhibition is 0.547%.

For `O=C(CCC(=O)c1cccs1)Nc1nc2ccccc2s1`, the growth inhibition is -0.412%.

`CC(CNc1ccc([N+](=O)[O-])cc1)NC(=O)c1ccccc1Br` (stereo unspecified): the growth inhibition was -16.1%.

In the case of `O=C(/C=C/c1ccc2c(c1)OCCO2)c1ccc(O)cc1`, the growth inhibition was -21.7%.

With `S=C(NCc1ccc(Cl)cc1)NC1CCCCC1`, the growth inhibition is 12.8%.

With `Cc1cccc(CSc2ccc(-c3cccs3)nn2)c1`, the growth inhibition is -12.7%.

Consider `CN(Cc1cnccn1)C(=O)c1cc(COc2cccc(C(F)(F)F)c2)on1`, for which the growth inhibition is 18.2%.

As to `Cc1ccc(NC(=O)C2CC2c2ccccc2)cc1` (stereo unspecified), the growth inhibition is 7.3%.

On to `CC(C)(C)c1ccc(OC2=CS(=O)(=O)c3ccccc32)cc1`, for which the growth inhibition is 26.8%.

Consider `Cc1ccccc1NC(=O)CCOc1ccccc1`, for which the growth inhibition was -7.16%.

On to `O=C1COc2ccc(S(=O)(=O)Nc3ccc(OC(F)(F)F)cc3)cc2N1`, for which the growth inhibition is 55%.

In the case of `CCOC(=O)c1nn(-c2cccc(C)c2)cc1C(=O)c1ccccc1`, the growth inhibition is -7.63%.

As to `CCOc1ccc(/C=N/NC(N)=S)cc1`, the growth inhibition was 18%.

On to `Cc1ccsc1C(=O)OCC(=O)c1cc2ccccc2o1`, for which the growth inhibition was 4.04%.

Turning to `O=C(Cn1cnc2ccccc2c1=O)Nc1cccc(S(=O)(=O)N2CCCCC2)c1`, the growth inhibition is 14%.

For the compound `O=C(c1cc(-c2cccc(O)c2)on1)N1CCc2ccccc2C1`, the growth inhibition is 2.13%.

For `COc1ccc(/C(N)=N/OC(=O)Cc2ccccc2)cc1`, the growth inhibition was -4.72%.

Turning to `O=C(COc1ncnc2ccccc12)NC(=O)NCc1ccccc1`, the growth inhibition is 27.2%.

As to `COc1cccc(NC(=O)NCc2ccc(F)cc2)c1`, the growth inhibition was -16.1%.

`Cc1ccc(Oc2cnn(-c3ccccc3)c(=O)c2Br)cc1`: the growth inhibition is 4.98%.

On to `Cc1cc(CN(C)C(=O)c2cc(COc3ccc(C)c(C)c3)on2)n[nH]1`, for which the growth inhibition was 28.4%.

As for `Cc1cc(C(=O)OCC(=O)Nc2ccc(F)c(F)c2)c(C)o1`, the growth inhibition is -6.2%.

Consider `O=C(/C=C/c1ccc2c(c1)OCO2)NCc1ccc(F)cc1`, for which the growth inhibition was 16.5%.

With `Cc1nn(CC(=O)Nc2ccc(F)cc2)c(=O)c2ccccc12`, the growth inhibition is 0.351%.

Consider `O=C(COC(=O)C1CCCCC1)Nc1ccc([N+](=O)[O-])cc1`, for which the growth inhibition was -40.8%.

`Cc1ccc(Cc2nc(-c3cccc(C)c3)no2)cc1`: the growth inhibition was 19.7%.

As to `COC(=O)C1CCN(C(=O)c2ccc3oc(Cc4ccc(Cl)cc4)nc3c2)CC1`, the growth inhibition was 19.1%.

In the case of `O=C(Nc1ccc(F)c(Cl)c1)C1CCN(S(=O)(=O)c2cccnc2)CC1`, the growth inhibition is 14.5%.

With `Cc1ccc(NS(=O)(=O)c2ccc3c(c2)NC(=O)CO3)cc1`, the growth inhibition was 18.2%.
